In PubChem BioAssay AID1851 (National Center for Advancing Translational Sciences (NCATS), 2009):
Among all 16,000 compounds or so, about 2,600 (16%) were called active. Roughly 20% stayed inconclusive and do not appear here. Not all results are given here. A number with no mark means an inactive call. The call rests on the fitted dose curve; in most records, active means well fitted curve in the direction sought with a large enough effect; inconclusive means small, poorly fitted or top-dose-only effect, or effect the other way; inactive means no such curve, though single readings can be large or run the other way.

Molecular target: Cytochrome P450 2D6 (Homo sapiens) (UniProt P10635)
Assay: Cytochrome panel assay with activity outcomes
Conditions: recombinant CYP, pro-luciferin dealkylation, luminescence, p450-cyp2d6; series mostly up to 57.1 µM
Procedure: The P450 gene superfamily is involved in the metabolism and clearance of xenobiotics. This assay used various human CYP P450 isozymes to measure the dealkylation of various pro-luciferin substrates to luciferin. The luciferin is then measured by luminescence after the addition of a luciferase detection reagent. Pro-luciferin substrate concentration in the assay was equal to its KM for its CYP P450 isozyme. Inhibitors and some substrates limit the production of luciferin, and decrease measured luminescence.
NCGC Assay Protocol Summary:
1, Reagent, 2 uL, Isozyme and Pro-Luciferin
2, Library compounds, 23 nl, 40 uM to 0.24 nM dilution series
3, Controls, 23 nl, Isozyme specific inhibitor
4, Reagent, 2 uL, NADPH regeneration solution
5, Incubation time, 60 min, Isozyme specific temperature
6, Reagent, 4ul, Detection reagent
7, Incubation time, 20 min, Isozyme specific temperature
8, Detection, 1 sec, ViewLux luminescent read
The luciferase-based P450-GloTM Screening Systems were obtained from Promega (Madison, WI) for CYP 1A2 (V9770), CYP 2C9 (V9790), CYP2 C19 (V9880), CYP 2D6 (V9890), and CYP 3A4 Luciferin-PPXE (V9910) and were adapted for 1,536-well microplates and an automated protocol. The control compounds furafylline for 1A2 (F124), sulfaphenazole for CYP 2C9 (S0758), ketoconazole for CYP 2C19 (K1003), quinidine for 2D6 (Q3625), and ketoconazole for 3A4 (K1003) were purchased from Sigma Aldrich (St. Louis, MO). Recombinant P450 enzymes were obtained from baculovirus constructs expressed in insect cells (BD/Gentest).
Medium-binding white solid Kalypsys plates used. Mixtures kept on ice. 1A2: 10 nM 1A2, 100 uM Luc-ME, 100 mM KPO4; 2C9: 10 nM 2C9, 100 uM Luc-H, 25 mM KPO4; 2C19: 5 nM 2C19, 10 uM Luc-H EGE, 50 mM KPO4; 2D6: 5 nM 2D6, 30 uM Luc-ME EGE, 100 mM KPO4; 3A4: 10 nM, 25 uM Luc-PPXE. All amounts are reflected in their final concentration, working concentration is 2x.
NADPH regeneration solution: 1.3 mM NADP+, 3.3 mM glucose-6-phosphate, 3.3 mM MgCl2, 0.4 U/mL glucose-6-phosphate dehydrogenase for all isozymes, 200 mM KPO4 for 3A4. Mixture prepared at RT but kept on ice during automated run.
RT incubation in auxilliary plate hotel for 1A2, 2D6, and 3A4; 37C for 2C9 and 2C19.
Keywords: P450, CYP1A2, CYP2C19, CYP2C9, CYP2D6, CYP3A4, Luciferase, MLSMR, MLSCN, NIH Roadmap, qHTS, NCGC
On the % scale 0 is the no-effect control and ±100 the full control effect.

Cytochrome P450 2D6 (Homo sapiens), sequence (P10635 whole entry, looked up): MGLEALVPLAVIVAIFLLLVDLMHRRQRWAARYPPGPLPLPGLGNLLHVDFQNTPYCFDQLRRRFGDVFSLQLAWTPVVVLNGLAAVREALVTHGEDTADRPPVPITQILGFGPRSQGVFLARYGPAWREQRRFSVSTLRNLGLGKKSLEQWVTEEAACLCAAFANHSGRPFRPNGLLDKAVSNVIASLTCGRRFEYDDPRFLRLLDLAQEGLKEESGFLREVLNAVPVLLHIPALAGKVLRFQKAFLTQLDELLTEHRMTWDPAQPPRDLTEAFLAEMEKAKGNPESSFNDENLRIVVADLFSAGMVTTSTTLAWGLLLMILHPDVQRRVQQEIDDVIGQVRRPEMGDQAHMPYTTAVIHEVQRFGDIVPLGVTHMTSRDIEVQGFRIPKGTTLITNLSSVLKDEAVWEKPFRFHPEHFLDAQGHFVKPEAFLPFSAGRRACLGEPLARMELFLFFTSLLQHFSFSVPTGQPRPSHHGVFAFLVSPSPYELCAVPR

Compound	AC50	activity, negative = inhibition
Cc1ccc2cn[nH]c2c1NC(=S)NC(=O)c1ccccc1	inactive	–
COC(=O)CSc1ncc(OC)c(OC)n1	inactive	–
CCNc1ncc2nc(-c3cc(F)cc(F)c3)c(=O)n(Cc3cccs3)c2n1	inactive	–
O=C1CCc2cc(OCCCCc3nnnn3C3CCCCC3)ccc2N1	inactive	–
CCCC[C@@H]1C[C@H]1C(NC(=O)Cc1ccccc1)c1ccc(-c2ccccc2)cc1 (stereo partly specified)	inactive	–
COc1ccc(-n2c(C)nn(C)c2=O)cc1	inactive	–
CCc1ccc(C(=O)COC(=O)c2cccc(N3C(=O)c4c(C)nc5ccccc5c4C3=O)c2)cc1	inactive	–
COC(=O)c1cc(OC)c(OC)cc1NC(=O)CSc1ccc(C)cc1	inactive	–
CCn1c(SCC(=O)NC(=O)NCc2ccco2)nnc1-c1cccs1	inactive	–
NC(=S)SCCC(=O)O	–	4.51% [at 11.4 µM]
c1ccc2c(CN3CCN(Cc4c[nH]c5ccccc45)CC3)c[nH]c2c1	2.51 µM (active)	–
N#Cc1ccccc1NC(=O)Nc1cccs1	inactive	–
CN(CCc1ccccn1)c1ccc2c(c1)Cc1ccccc1-2	3.16 µM (active)	–
COc1cc([C@H]2c3cc4c(cc3[C@@H](O)[C@@H]3COC(=O)[C@H]23)OCO4)cc(OC)c1OC	inactive	–
CCCC[C@@H]1C[C@H]1C(NC(=O)c1ccc(-c2ccccc2)cc1)c1ccc(-c2ccccc2)cc1 (stereo partly specified)	inactive	–
COn1c(SC(C)C)nc2ccccc2c1=O	inactive	–
C[C@H](O/N=C1/[C@H]2O[C@@H]2[C@@H](O)[C@H]2[C@H]1CCn1c(=O)n(-c3ccccc3)c(=O)n12)c1cn([C@H]2COC[C@H]2O)nn1	–	-1.7% [at 11.4 µM]
O=C(CCCn1c(=S)[nH]c2cc3c(cc2c1=O)OCO3)N1CCN(c2ncccn2)CC1	5.01 µM (active)	–
CC(=O)NN1C(=O)c2ccc(Oc3cccc([N+](=O)[O-])c3)cc2C1=O	inactive	–
Cc1nn(C(C)(C)C)c(OC(=O)c2ccco2)c1Sc1ccccc1	inactive	–
CCOc1cc(/C=C2/SC(=O)N(CC(=O)N3CCc4ccccc4C3)C2=O)ccc1OCC(=O)O	inactive	–
O=C1/C(=C\c2ccc(Br)o2)SC(=Nc2ccccc2)N1c1ccccc1	inactive	–
COc1ccc(NC(=O)C(c2ccc(OC)cc2)N(C)C(=O)CNC(C)=O)cc1 (stereo unspecified)	inactive	–
O=S(=O)(c1cccc2cnccc12)N1CCNCC1	inactive	–
N#Cc1c(N2CCN(C(=O)c3ccccc3Cl)CC2)nc(-c2ccccc2)c2c1CCCC2	inactive	–
COc1ccc2c(c1)c(CC(=O)OCC(=O)O)c(C)n2C(=O)c1ccc(Cl)cc1	inactive	–

Compound	AC50	activity, negative = inhibition
O=C1OCc2cccc3cccc1c23	inactive	–
Oc1c(Br)cc(CN(Cc2cc(Br)c(O)c(Br)c2)C2CCCCC2)cc1Br	2.51 µM (active)	–
COC(=O)[C@@]1(Cc2ccccc2)[C@H]2c3cc(C(=O)N4CCCC4)n(Cc4ccc(S(C)(=O)=O)cc4)c3C[C@H]2CN1C(=O)c1ccccc1	inactive	–
CCOC(=O)c1cccc(C(=O)OCC)n1	inactive	–
COc1ccc2nc3c(c([Si](C)(C)C(C)(C)C)c2c1)Cn1c-3cccc1=O	2 µM (active)	–
COc1ccc(-c2nnc(-c3cccnc3)o2)cc1	inactive	–
CCN(Cc1ccccc1)Cc1cccc([N+](=O)[O-])c1	0.794 µM (active)	–
CC(=O)Nc1ccc(S(=O)(=O)N2CCC(N(C)CCC(C)C)CC2)cc1	8.91 µM (active)	–
O=C(O)CN=C1NC2(CCCC2)Cc2ccccc21	inactive	–
COCCCNC(=O)/C=C/c1cccc(Cl)c1	inactive	–
CCCCN1C(=O)NC(NC(=O)c2ccco2)(C(F)(F)F)C1=O (stereo unspecified)	inactive	–
COc1cccc(-n2ccnc2SCC(=O)Nc2nccs2)c1	12.6 µM (active)	–
CC1CCN(C(=O)C2CCN(S(=O)(=O)c3cccc4nonc34)CC2)CC1	inactive	–
COc1cc2c(cc1OC)CN(CC(=O)Nc1ccc3c(c1)OCO3)CC2	8.91 µM (active)	–
CNC(=O)COC(=O)c1cc2c(C)nn(-c3ccc(F)cc3)c2s1	inactive	–
COc1ccc(NC(=O)N2CC3(CCN(S(C)(=O)=O)CC3)C2)cc1	inactive	–
CSc1ccc(Cl)c(C(=O)NCCOc2cc(C)ccc2C(C)C)c1	11.2 µM (active)	–
CC(=O)NS(=O)(=O)c1ccc(NC(=S)NC(=O)c2ccco2)cc1	inactive	–
CNC(=S)N1CCN(c2ccccc2OC)CC1	inactive	–
O=C(Nc1cccc(F)c1)Nc1ccccn1	inactive	–
COc1cccc(/C(O)=C2/C(=O)C(=O)N(c3cc(C)on3)C2c2cccs2)c1 (stereo unspecified)	inactive	–
CCCc1nnc(SCC(=O)N2CCCCC2)n1CC1CCCO1 (stereo unspecified)	inactive	–
CC(=O)C1C(c2ccccc2OC(F)F)NC(=O)NC1(O)C(F)(F)F (stereo unspecified)	inactive	–
O=C(O)[C@@H]1[C@H](C(=O)O)[C@H]2C(=O)C=C[C@H]1N2Cc1ccccc1	–	3.08% [at 11.4 µM]
COc1ccc(/C=N/NC(=O)c2cc(-c3ccc(C)cc3C)nc3ccccc23)cc1COC(C)=O	inactive	–
NC(=O)Nn1c(CCC(=O)O)ccc1-c1ccc(F)cc1	inactive	–

Compound	AC50	activity, negative = inhibition
COc1cc(N)c(Cl)cc1C(=O)NC1CCN(Cc2ccccc2)CC1	0.0126 µM (active)	–
Cc1nc2cnc(N3CCNCC3)nc2n(Cc2ccc(F)cc2)c1=O	inactive	–
Cn1c(=O)c(-c2ccccc2)nc2cnc(OCc3ccccc3)nc21	inactive	–
CCN(CC)S(=O)(=O)c1ccc(C(=O)NC2=C(C(=O)OC)SCC2)cc1	inactive	–
O=c1c(-c2cccs2)nc2cnc(N3CCNCC3)nc2n1Cc1cccs1	inactive	–
COc1ccccc1CN1CCCC2(CCN(S(C)(=O)=O)CC2)C1	0.0631 µM (active)	–
COc1ccc(/C(C)=N/NC(=O)c2ccc(CSc3cccc4cccnc34)cc2)cc1OC	inactive	–
C#C[C@]1(O)CC[C@H]2[C@H]3CCC4=Cc5oncc5C[C@]4(C)[C@@H]3CC[C@]21C	inactive	–
COc1ccccc1CN(Cc1cc2cc3c(cc2[nH]c1=O)OCCO3)Cc1nnnn1Cc1ccco1	14.1 µM (active)	–
COc1cccc(Nc2ncc3nc(CCc4ccccc4)c(=O)n(C4CC4)c3n2)c1	inactive	–
Oc1cc(CN2COc3ccccc32)c(O)cc1CNC1CCCCC1	–	-11.4% [at 11.4 µM]
Clc1ccc(CSc2nnc(-c3cccnc3)o2)cc1	14.1 µM (active)	–
Cc1ccc(S(=O)(=O)n2c3ccccc3c3nnc(C(=O)c4ccccc4)nc32)cc1	–	-14.9% [at 11.4 µM]
CCC(C)NS(=O)(=O)c1ccc(OCC(=O)NCC2CCCO2)cc1 (stereo unspecified)	inactive	–
Fc1ccccc1OCCCCCCN1CCCC1	14.1 µM (active)	–
CCOC(=O)C1=NOC(CNC(=O)C2=NOC(CNC(=O)c3c(-c4ccccc4Cl)noc3C)C2)C1 (stereo unspecified)	inactive	–
COc1ccccc1CN1CC[C@@]2(CCCN(C(=O)c3ccco3)C2)C1	0.501 µM (active)	–
COc1ccc(C(=O)NC(C)c2cc(OC)c(OC)cc2Br)cc1 (stereo unspecified)	inactive	–
CCCCNC(=O)C1C2C=CC3(CN(Cc4ccccc4Cl)C(=O)C13)O2 (stereo unspecified)	inactive	–
CCOC(=O)c1c(-c2ccc(C)cc2)csc1NC(=O)C1CC=CCC1C(=O)O (stereo unspecified)	inactive	–
Cc1nc(C(=O)Nc2ccc(Cl)cc2Cl)nn1-c1cc(OC(C)C)c(Cl)cc1Cl	inactive	–
O=C(Nc1cccc2nsnc12)c1ccc(-c2cccc(Cl)c2)o1	inactive	–
C[C@]12CC[C@H]3c4ccc(OC[C@H]5CO5)cc4CC[C@H]3[C@H]1CC[C@@H]2O	–	-13.3% [at 11.4 µM]
COc1[nH]c2ccc(F)cc2c1C(=O)OCC1CCN(CCNS(C)(=O)=O)CC1	inactive	–
N[C@@]1(C(=O)O)CN[C@H](C(=O)O)C1	inactive	–
N[C@H](Cc1ccc(Cl)cc1)C(=O)O	inactive	–

Compound	AC50	activity, negative = inhibition
O=C(O)Cc1cc2ccccc2nc1C(=O)O	inactive	–
c1cncc(CNc2ncn[nH]2)c1	–	5.73% [at 11.4 µM]
Cc1cccc(CNc2ncncc2-c2ccccc2Cl)c1	2 µM (active)	–
CC(=O)NNc1nc2ccccc2s1	inactive	–
O=c1c2c(n3cnnc3n1-c1ccccc1)-c1ccccc1CC21CCCCC1	inactive	–
CN(C)C(=O)c1ccc(-c2ccc3ncnc(N(C)C)c3c2)cc1	inactive	–
O=C(Nc1cc(C(F)(F)F)ccc1-n1cncn1)c1ccc(Br)cc1	inactive	–
COc1ccc(-c2cc(CNC(C)=O)on2)cc1	inactive	–
O=C(NCCc1ccccn1)c1cc(C(=O)C2CCCCC2)c[nH]1	inactive	–
O=c1[nH]n(-c2cccc3cccnc23)c(=O)c2ccccc12	inactive	–
O=C(O)c1[nH]c2c([N+](=O)[O-])cc([N+](=O)[O-])cc2c1C(=O)O	–	11.1% [at 11.4 µM]
Cc1cc(NC(=O)c2cccc(F)c2)no1	inactive	–
COc1ncc2nc(-c3cccs3)c(=O)n(C)c2n1	inactive	–
CCNc1ncc2nc(-c3cc(F)cc(F)c3)c(=O)n(CCOC)c2n1	0.316 µM (active)	–
NC(=O)C1(N2CCCCC2)CCN(C(=O)c2cccn3c(=O)c4cc(Cl)ccc4nc23)CC1	inactive	–
C=CCOC(=O)C1=C(C)NC(SCC(=O)OCC)=C(C#N)C1c1ccc(C)cc1 (stereo unspecified)	14.1 µM (active)	–
CCOC(=O)Cc1csc(NC(=O)c2ccc(Cl)nc2)n1	inactive	–
CC(C)Cc1nc(N2CCN(C(=O)c3ccccc3)CC2)c(C#N)c2c1CCC2	inactive	–
CC(=O)OC[C@@H]1O[C@@H](O/N=C2/C[C@@H](O)[C@@H](O)[C@@H]3[C@@H]4C(=O)N(Cc5ccc6c(c5)OCO6)C(=O)[C@H]4CC[C@H]23)[C@H](OC(C)=O)[C@H](OC(C)=O)[C@@H]1OC(C)=O	3.16 µM (active)	–
CN(C)C(=O)c1ccc(-c2ccc3ncnc(NCCN4CCOCC4)c3c2)cc1	inactive	–
Cn1c(=O)c(-c2ccc(F)cc2)nc2cnc(Oc3ccccc3)nc21	inactive	–
O=C(O/N=C\c1ccc(N2CCCCC2)c([N+](=O)[O-])c1)c1c(F)cccc1F	inactive	–
COc1ccc(C(=O)N/N=C2/SCC(=O)N2Cc2ccc3c(c2)OCO3)cc1OC	15.8 µM (active)	–
